Experimental data from PubChem BioAssay (NCATS).
Results filed as inconclusive are left out. Entries that show only a call come without a potency. A number with no mark means an inactive call. Calls of active or inactive are those of the source. The call rests on the fitted dose curve; in most records, active means well fitted inhibition curve with a large enough effect; inconclusive means small, poorly fitted or top-dose-only effect; inactive means no such curve, though single readings can be large or run the other way.

Tested on: Zika virus NS2B-NS3 protease (linked construct)
Test: Primary screen NINDS Rhodamine qHTS for Zika virus inhibitors (AID 1347160); further: nearly all actives have a fitted effect of over 55% in size
Conditions: purified NS2B-NS3 protease, Rhodamine110 substrate fluorescence; series mostly up to 57.1 µM
In short: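 Kinetic fluorescence (Ex 480 nm, Em 540 nm) over 15 min with 1.5 microM Rhodamine110 peptide and 25 nM linked protease.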
Potency means the concentration at half of the fitted maximal effect.

Row | Compound | Potency | activity change, negative = inhibition
1 | N[C@@]1(C(=O)O)CC[C@H]2[C@H](C(=O)O)[C@H]21 | inactive | –
2 | CN1c2ccccc2C(=O)N2CCC3c4ccccc4NC3C21 (stereo not given) | inactive | –
3 | C[C@H](NC(=O)CCc1nc2ccccc2c(=O)[nH]1)c1ccccc1 | inactive | –
4 | CC1(C)CCC[C@@]2(C)C1[C@H](OC(=O)/C=C/C=C/C(=O)O)C=C1COC(=O)[C@@]12O (stereo not given in full) | inactive | –
5 | C[C@@H]1CC[C@]2(C(=O)O)CC[C@]3(C)C(=CCC4[C@@]5(C)C[C@@H](O)[C@H](O)[C@@](C)(CO)C5CC[C@]43C)C2[C@]1(C)O (stereo not given in full) | inactive | –
6 | C(#Cc1nc2ncccc2nc1OCCN1CCCC1)c1ccccc1 | inactive | –
7 | O=C(OCC1=CC(O)C2C=CO[C@@H](O[C@@H]3O[C@H](CO)[C@@H](O)[C@H](O)[C@H]3O)C12)c1ccccc1 (stereo not given in full) | inactive | –
8 | [N-]=[N+]=N[C@]1(CO)O[C@@H](n2ccc(=O)[nH]c2=O)[C@@H](O)[C@@H]1O | inactive | –
9 | COc1ccccc1Oc1ccc(N(Cc2cccnc2)S(=O)(=O)CC(F)(F)F)cc1 | inactive | –
10 | C=C(C(=O)O)[C@@H]1CC[C@@]2(C)CC[C@H](O)[C@@]2(C(C)=O)C1 | inactive | –
11 | COc1cc2ncnc(Nc3cccc(Cl)c3F)c2cc1OC(=O)N1CCN(C)C[C@H]1C | inactive | –
12 | CC1CC[C@]2(C(=O)O)CC[C@]3(C(=O)O)C(=CCC4[C@@]5(C)CC[C@H](OC6OC(C)C(O)C(OC7OC(CO)C(O)C(O)C7O)C6O)C(C)(C)C5CC[C@]43C)C2C1C (stereo not given in full) | inactive | –
13 | CC1CC2OC3(OC2C(C)(C)O)C1C1(C)CCC24CC25CCC(O[C@@H]2OC[C@@H](O)[C@H](O)[C@H]2O)C(C)(C)C5CC=C4C1(C)C3O (stereo not given in full) | inactive | –
14 | CC(=O)O[C@H]1[C@@H](O)[C@H](O[C@H]2[C@@H]3C=CO[C@@H](O[C@H]4O[C@@H](CO)[C@H](O)[C@@H](O)[C@@H]4O)[C@@H]3[C@@]3(CO)O[C@@H]23)O[C@@H](C)[C@@H]1OC(=O)/C=C/c1ccccc1 | inactive | –
15 | CC(=O)O[C@@H]1CC(C)=C2[C@H]1[C@H](C)CC[C@H]2/C=C(\C)C(=O)O | inactive | –
16 | CC12CCC(=O)C=C1C(O)CC1C2C(O)CC2(C)C1CC[C@]2(O)C(=O)CO (stereo not given in full) | inactive | –
17 | CC1CC(O)/C=C/C(O)C(O)CC(=O)Cc2c(Cl)c(O)cc(O)c2C(=O)O1 (stereo not given) | inactive | –
18 | Cc1cc(-c2cc(O)ccc2Cl)cc2nnc(Nc3ccc(OCCN4CCCC4)cc3)nc12 | inactive | –
19 | C/C1=C\CCC2=C[C@@H](OC2=O)c2c(C)coc2C1 | inactive | –
20 | CC1(C)CCCC2(C)C1CC=C1C(=O)OC(O)C12O (stereo not given) | inactive | –

Row | Compound | Potency | activity change, negative = inhibition
21 | C=C1CCC2C(C)(C)CCC[C@]2(C)[C@H]1C/C=C(\CO)C(=O)C(=O)O (stereo not given in full) | inactive | –
22 | CC1(C)CCCC2(C)C(C(=O)O)=CCC12 (stereo not given) | inactive | –
23 | C=CC1(C)C=C2C(=O)OC(=O)C3=C(CCCC3(C)C)C2(O)CC1 (stereo not given) | inactive | –
24 | CC(C)=CCC/C(C)=C/CCC1(C)Oc2c(c(O)cc3c2CN(C(CCC(=O)O)C(=O)O)C3=O)CC1O (stereo not given) | inactive | –
25 | Clc1cc2c(NC3CCCC3)nnc(-c3ccncc3)c2cc1Cl | inactive | –
26 | O=C(/C=C\n1cnc(-c2cc(C(F)(F)F)cc(C(F)(F)F)c2)n1)N1CC(F)(F)C1 | inactive | –
27 | C[C@@H]1C[C@@H]2O[C@H]2/C=C\C=C\C(=O)Cc2c(Cl)c(O)cc(O)c2C(=O)O1 | inactive | –
28 | CC1=CCC2C(C)(C)CCC[C@]2(C)[C@@]12CC[C@](C)(CC(=O)O)O2 (stereo not given in full) | inactive | –
29 | O=C(/C=C\c1ccc(O)cc1)N[C@@H](Cc1ccc(O)cc1)C(=O)O | 12.6 µM (active) | –
30 | CC(=O)OC1/C(C)=C/C(=O)C(OC(C)=O)C(C)(C)/C=C/C(C)C(=O)C2(OC(C)=O)CC(C)C(OC(=O)c3ccccc3)C12 (stereo not given) | inactive | –
31 | COc1cc(O)c2c(c1)C1=CC(O)C(O)CC1(C)OC2=O (stereo not given) | inactive | –
32 | C=C1CCC2C(C)(C(=O)O)CCCC2(C)C1CC/C(=C\CO)CO (stereo not given) | inactive | –
33 | CC1=CC(=O)[C@]2(O[C@@H]3O[C@@H](C)[C@H](O)[C@@H](O)[C@H]3OC(=O)/C=C/c3ccccc3)C=CO[C@@H](O[C@@H]3O[C@H](CO)[C@@H](O)[C@H](O)[C@H]3O)[C@H]12 | inactive | –
34 | CC(C)CCC[C@@H](C)[C@H]1CC[C@H]2[C@@H]3CC(=O)[C@H]4C[C@@H](O)CC[C@]4(C)[C@H]3CC[C@]12C | inactive | –
35 | C/C=C/c1ccc2c(c1)[C@@H](C)[C@H](c1ccc(O)cc1)O2 | inactive | –
36 | CC(C)(O)c1ccc2c(c1)C(O)C[C@H]1[C@](C)(C(=O)O)CCC[C@]21C (stereo not given in full) | inactive | –
37 | O=C(O)C1CN(Cc2ccc(-c3nc4cc(Cc5ccccc5F)ccc4s3)c(F)c2)C1 | – | -8.39% [at 10.7 µM]
38 | C/C=C1\[C@H](O[C@@H]2O[C@H](CO)[C@@H](O)[C@H](O)[C@H]2O)OC=C(C(=O)OC)[C@H]1CC(=O)OC[C@H]1O[C@@H](OCCc2ccc(O)cc2)[C@H](O)[C@@H](O)[C@@H]1O | inactive | –
39 | C=C1C(OC(=O)/C(C)=C\C)[C@@]23CCC4[C@@](C)(CCC[C@@]4(C)C(=O)O)C2CC[C@H]1C3OC(C)=O (stereo not given in full) | inactive | –
40 | CC1=C2C3OC(=O)C(C)C3(O)CCC2(C)CCC1O (stereo not given) | inactive | –
